Laboratory results taken from PubChem BioAssay (NCATS).
Inconclusive results are not listed. Activity calls are given as the source filed them. Calls follow the shape of the dose curve; as a rule, active = well fitted curve in the direction sought with a large enough effect; inconclusive = small, poorly fitted or top-dose-only effect, or another doubt; inactive = no such curve, though single readings can be large; an effect the other way counts as inactive or inconclusive.

Columns and labels:
[1] = MultiTox-Fluor Cytotoxicity Assay - LYMP1-001 - Live Cells (AID 947); conditions: LYMP1-001 lymphoblastoid cells, live-cell protease fluorescence viability; series mostly up to 92.2 µM
[2] = Cell Viability - LYMP1-002 - Assay at 16 hr (AID 948); conditions: LYMP1-002 lymphoblastoid cell viability; series mostly up to 92.2 µM
Procedure, shortened: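 LYMP1-002 human lymphoblastoid cells, 2500/well; 5 hr 37 C; cpd 16 hr 37 C; CellTiter-Glo 30 min RT; luminescence (ATP). Concentration-response, Hill-fit AC50. Pos ctrl tetraoctylammonium bromide.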

[3] = MultiTox-Fluor Cytotoxicity Assay - LYMP1-002 - Live Cells (AID 955); conditions: LYMP1-002 lymphoblastoid live-cell protease fluorescence viability; series mostly up to 46.1 µM;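 also: cells exposed to compound for 16 hours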
Procedure, shortened: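 Cells were seeded at 2500 per well and incubated 5 hr. Compounds were then added for 16 hr at 37 C, followed by MultiTox-Fluor reagent for 60 min at room temperature and fluorescence reading of viable-cell protease signal.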

[4] = MultiTox-Fluor Cytotoxicity Assay - LYMP1-002 - Dead Cells (AID 960); conditions: LYMP1-002 lymphoblastoid cells, dead-cell protease fluorescence; series mostly up to 46.1 µM;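 also: cells exposed to compound for 16 h at 37 °C; nearly all actives have a fitted effect of over 60% in size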
Procedure, shortened: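 Cells were plated, rested 5 hr, then treated with compound dilution series for 16 hr at 37 C. After adding substrate reagent and 60 min at room temperature, dead-cell protease fluorescence gave concentration-response curves fitted by the Hill equation.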

[5] = MultiTox-Fluor Cytotoxicity Assay - LYMP1-003 - Dead Cells (AID 961); conditions: LYMP1-003 lymphoblastoid cells, dead-cell protease fluorescence; series mostly up to 92.2 µM;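 also: cells exposed to compound for 16 h at 37 °C; nearly all actives have a fitted effect of over 70% in size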
Procedure, shortened: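 Human lymphoblastoid LYMP1-003 cells (2500/well) were treated with compounds for 16 hr at 37 C in complete medium. Dead-cell protease release was read by bis-AAF-R110 fluorescence (Ex/Em 485/520). AC50 came from Hill fits, normalized to DMSO and 15 uM tetraoctylammonium bromide.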

[6] = MultiTox-Fluor Cytotoxicity Assay - LYMP1-003 - Live Cells (AID 962); conditions: LYMP1-003 lymphoblastoid cells, MultiTox-Fluor live-cell protease fluorescence; series mostly up to 92.2 µM;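 also: cells exposed to compound for 16 hours at 37 °C; cytotoxic hits lower the live-cell protease signal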
Procedure, shortened: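 Acute cytotoxicity is scored as a drop in live-cell protease activity in human lymphoblastoid LYMP1-003 cells after 16 hr compound exposure at 37 C. AC50 values come from Hill-equation modelling of concentration-response data.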

[7] = Cell Viability - LYMP1-003 - Assay at 24 hr (AID 963); conditions: LYMP1-003 lymphoblastoid cell viability; series mostly up to 92.2 µM
Procedure, shortened: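 Cytotoxicity is scored as a concentration-dependent fall in ATP-linked luciferase signal in human lymphoblastoid LYMP1-003 cells treated 24 hr at 37 C in complete culture medium.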

[8] = Cell Viability - LYMP1-003 - Assay at 40 hr (AID 964); conditions: LYMP1-003 lymphoblastoid viability; series mostly up to 92.2 µM; also: nearly all actives have a fitted effect of over 60% in size
Procedure, shortened: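 Luminescent ATP signal (CellTiter-Glo) served as the viability read-out after 40 hr compound treatment of human lymphoblastoid LYMP1-003 cells at 37 C. Decreases in ATP were fitted with the Hill equation to give AC50.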

[9] = Cell Viability - LYMP2-003 (AID 965); conditions: LYMP2-003 lymphoblastoid cell viability; series mostly up to 92.2 µM;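 also: cells exposed to compounds for 24 h before reading; nearly all actives have a fitted effect of over 50% in size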
Procedure, shortened: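 CellTiter-Glo luminescence (cellular ATP) after 24 h compound exposure at 37 C in complete medium; 2500 cells/well, 5 h settling beforehand. Concentration-response fitted to standard Hill equation for AC50. Tetraoctylammonium bromide served as positive control.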

[10] = Cell Viability - LYMP2-004 (AID 966); conditions: LYMP2-004 lymphoblastoid cell viability, qHTS; series mostly up to 92.2 µM; also: nearly all actives have a fitted effect of over 65% in size
Procedure, shortened: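 qHTS cytotoxicity: human lymphoblastoid line, 24 hr compound treatment, 37 C, complete medium. Viability read as cellular ATP via luciferase luminescence; tetraoctylammonium bromide served as positive control.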

[11] = Cell Viability - LYMP2-005 (AID 967); conditions: LYMP2-005 lymphoblastoid cell viability; series mostly up to 92.2 µM
Procedure, shortened: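 Steps: seed 2500 LYMP2-005 cells/well, incubate 5 h at 37 C, add compound, incubate 24 h at 37 C, add CellTiter-Glo, wait 30 min at RT, read luminescence. Concentration-response data fitted to Hill equation for AC50.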

[12] = Cell Viability - LYMP2-009 (AID 968); conditions: LYMP2-009 lymphoblastoid cell viability; series mostly up to 92.2 µM; also: nearly all actives have a fitted effect of over 55% in size
[13] = Cell Viability - LYMP2-011 (AID 969); conditions: LYMP2-011 lymphoblastoid cells viability; series mostly up to 92.2 µM; also: nearly all actives have a fitted effect of over 60% in size
Procedure, shortened: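 In this qHTS cytotoxicity format, compounds are tested across concentrations on human lymphoblastoid cells in complete medium for 24 hours at 37 C. Viability is taken as cellular ATP measured by luciferase luminescence.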

[14] = Cell Viability - LYMP2-013 (AID 970); conditions: LYMP2-013 lymphoblastoid cells viability; series mostly up to 92.2 µM; also: nearly all actives have a fitted effect of over 55% in size
Procedure, shortened: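 Cytotoxicity is scored as a concentration-dependent drop in intracellular ATP in human lymphoblastoid cells after 24 hr compound exposure at 37 C. ATP is quantified by luciferase luminescence, and AC50 values come from Hill-equation modeling.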

[15] = Cell Viability - LYMP2-015 (AID 971); conditions: LYMP2-015 lymphoblastoid cell viability; series mostly up to 92.2 µM; also: nearly all actives have a fitted effect of over 55% in size
Procedure, shortened: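 Cells are seeded at 2500 per well and incubated 5 hr at 37 C. Compounds are added across a concentration series for 24 hr at 37 C. CellTiter-Glo is added, and luminescence is read after 30 min at room temperature.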

[16] = Cell Viability - LYMP2-017 (AID 972); conditions: LYMP2-017 lymphoblastoid cell viability; series mostly up to 92.2 µM; also: nearly all actives have a fitted effect of over 55% in size
Procedure, shortened: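 Cytotoxicity is scored as a concentration-dependent drop in cellular ATP in a human lymphoblastoid line after 24 hr treatment at 37 C. Values are AC50s from Hill-equation modelling.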

[17] = Cell Viability - LYMP2-019 (AID 973); conditions: LYMP2-019 lymphoblastoid cell line viability; series mostly up to 92.2 µM; also: nearly all actives have a fitted effect of over 55% in size
Procedure, shortened: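 Cytotoxicity is scored as a concentration-dependent drop in cellular ATP after cells (2500/well) receive compound for 24 hr at 37 C. Tetraoctylammonium bromide serves as positive control.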

[18] = Cell Viability - LYMP2-021 (AID 974); conditions: LYMP2-021 lymphoblastoid cells viability; series mostly up to 92.2 µM
Procedure, shortened: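 Loss of cellular ATP, measured with a luciferase-based CellTiter-Glo readout, serves as the toxicity signal in human lymphoblastoid cells treated for 24 hours at 37 C. Potency is reported as AC50 from a standard Hill model.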

[19] = Cell Viability - LYMP2-023 (AID 975); conditions: LYMP2-023 lymphoblastoid cell viability; series mostly up to 92.2 µM; also: nearly all actives have a fitted effect of over 55% in size
Procedure, shortened: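 Steps: seed 2500 human lymphoblastoid cells per well, incubate 5 hr at 37 C, add compound for 24 hr at 37 C, add CellTiter-Glo, hold 30 min at room temperature, read luminescence. AC50 derived by Hill modelling.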

[20] = Cell Viability - LYMP2-025 (AID 976); conditions: LYMP2-025 lymphoblastoid cell viability; series mostly up to 92.2 µM
Procedure, shortened: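 Acute cytotoxicity is scored as a concentration-dependent fall in intracellular ATP, measured by luciferase luminescence, in human lymphoblastoid LYMP2-025 cells exposed to compound for 24 hours at 37 C. AC50 values come from standard Hill fits.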

Measured: outcome

CC(C)(c1cc(Br)c(O)c(Br)c1)c1cc(Br)c(O)c(Br)c1
inactive: all assays above
